Compound activity (PubChem BioAssay)
CYP2C19 inhib = blockers of cytochrome P450 2C19 activity – biochemical, luminescence, ADME assay, primary screen. CYP2C19 Supersomes, luciferin-H EGE luminescence, 30 min. P33261. 21% of 96,000 active. inhibition, % at 5 µM;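 active = CYP2C19 inhibition above a set limit at 5 µM in the primary screen, cut at about 50% in these data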
Target sequence (P33261 whole entry, looked up): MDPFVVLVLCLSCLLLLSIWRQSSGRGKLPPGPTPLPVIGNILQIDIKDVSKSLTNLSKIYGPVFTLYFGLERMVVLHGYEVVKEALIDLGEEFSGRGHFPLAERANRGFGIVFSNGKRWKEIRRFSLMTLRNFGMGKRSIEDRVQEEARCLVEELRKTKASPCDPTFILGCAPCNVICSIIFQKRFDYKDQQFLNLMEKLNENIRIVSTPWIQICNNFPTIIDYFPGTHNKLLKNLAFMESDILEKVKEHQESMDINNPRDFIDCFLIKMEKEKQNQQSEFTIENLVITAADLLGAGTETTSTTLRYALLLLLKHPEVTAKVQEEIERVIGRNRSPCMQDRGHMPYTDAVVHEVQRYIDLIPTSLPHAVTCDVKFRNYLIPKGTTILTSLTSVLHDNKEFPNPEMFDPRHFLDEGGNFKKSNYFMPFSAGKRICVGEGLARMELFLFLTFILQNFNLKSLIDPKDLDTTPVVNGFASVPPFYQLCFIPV
CYP2C19 act = human CYP2C19 activators, primary screen, biochemical, luminescence; Cytochrome P450 2C19 (Homo sapiens), P33261; recombinant CYP2C19, luciferin-H EGE luminescence; hits give high values; 0 = fully inhibited enzyme, 1 = untreated enzyme; activation factor at 5 µM; 96,000 tested, under 10 active; AID 1025, 2008;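 active = activation factor of at least 2 at 5 µM in the primary screen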
Cav32 inh = Cav3.2 calcium influx blockers – cell-based, Fluo-4 calcium fluorescence, FDSS, MLSMR library, primary screen; B-score at 10 µM; 4% of 100,000 active; Cav3.2-expressing cells; hits give low values; Voltage-dependent T-type calcium channel subunit alpha-1H (Homo sapiens), O95180;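 active = single-dose well whose peak fluorescence ratio is a statistical outlier from its plate by either plate-standardised score or position-corrected B-score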
CYP2C9 inh = blockers of cytochrome P450 2C9 activity – biochemical, luminescence, ADME assay, primary screen. P11712. inhibition, % at 5 µM. CYP2C9 Supersomes, luciferin-H conversion. 20% of 96,000 active;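 active = blocking of liver enzyme CYP2C9 beyond about 50% at 5 µM, limit read from the data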
Pyk2 oligo antag = antagonists of Pyk2 self-association, primary screen, Q293 cells, FERM NanoBiT luminescence, HTS. Protein-tyrosine kinase 2-beta (Homo sapiens), Q14289. hits give low values. z-score (the deposit names both 25 µM and 10 µM). 0.83% of 99,000 active;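 active = Z-score of -3 or lower, scaled per plate to the spread of control and sample wells; inactive = z-score above -3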;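 also: negative z-score means lost luminescence so less FERM oligomerization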
CYP2C9 activ = human CYP2C9 activators, primary screen, biochemical, luminescence | Cytochrome P450 2C9 (Homo sapiens), P11712 | recombinant CYP2C9, luciferin-H conversion; hits give high values; factor 1 = untreated enzyme, 0 = blocked | activation factor at 5 µM | 1.4% of 96,000 active;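 active = activation factor of 2 or more for CYP2C9 at a 5 µM dose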
Hits are given with their value; n = inactive; x = not tested or not shown. Rows were chosen to be rich in hits. Some 27% of all compounds tested hit in one or more screens of this group.

SMILES	CYP2C19 inhib	CYP2C19 act	Cav32 inh	CYP2C9 inh	Pyk2 oligo antag	CYP2C9 activ
CCOC(=O)N1CCN(C(=O)c2ccc(CNS(=O)(=O)c3ccc(OC)cc3)cc2)CC1	n	n	n	n	n	n
CCn1ncc(C2=NOC(C(=O)Nc3cccc(C(C)=O)c3)C2)c1C (configuration not stated)	n	n	n	n	n	n
O=C(N1CCOCC1)C(F)(F)C(F)(F)C(F)(F)C(F)(F)C(=O)N1CCOCC1	n	n	n	n	n	n
COc1ccc(S(=O)(=O)NCc2ccc(C)cc2)cc1	99.1	n	n	n	n	n
CC1CCCCN1CCCNC(=O)c1ccc2c(=O)n(CCc3ccccc3)c(=O)[nH]c2c1 (configuration not stated)	87	n	n	79	n	n
O=S(=O)(NCc1ccccc1)c1cccc2cccnc12	79	n	x	78	x	n
CC(=O)c1ccc(S(=O)(=O)N(Cc2cc3cc4c(cc3[nH]c2=O)OCCO4)CC2CCCO2)cc1 (configuration not stated)	n	n	n	n	n	n
Cc1cc(C)c(S(=O)(=O)N2CCC(C(=O)NCc3ccco3)CC2)c(C)c1	n	n	n	n	n	2.8
CCCOc1ccc(C(C(=O)OCCN(CC)CC)c2ccccc2)cc1 (configuration not stated)	n	n	n	n	n	n
CC1CCN(S(=O)(=O)c2ccc3ncn(CC(=O)N(C)Cc4ccccc4)c(=O)c3c2)CC1	n	n	-4.64	n	n	n
CSCCC(NC(=O)c1ccc(C)o1)C(=O)O (configuration not stated)	n	n	n	n	n	n
Cc1ccc(S(=O)(=O)NC(CC(C)C)C(=O)Nc2nccs2)cc1 (configuration not stated)	n	n	x	81	n	n
Cn1c(=O)c2c(SCc3ccccn3)nc(C3CC3)nc2n(C)c1=O	n	n	n	n	x	n
S=C(Nc1ccccc1)N1N=CCC1c1ccccc1 (configuration not stated)	66	n	n	n	n	n
Cc1ccc2[nH]c(C(=O)O)c(NC(=O)CN3CCN(c4cccc(C)c4C)CC3)c2c1	n	n	-4.95	82.7	n	n
O=C(CSc1nnc(-c2ccco2)n1Cc1ccco1)N1CCOCC1	n	n	n	n	n	n
CCOc1ccc(NC(=O)CC2C(=O)N(C)C(=S)N2Cc2ccc3c(c2)OCO3)cc1 (configuration not stated)	x	x	n	x	n	x
CC(=O)NC1(c2ccccc2)CCN(Cc2nnnn2C(C)(C)C)CC1	67	n	n	n	n	n
CC1(c2ccc3noc(-c4ccc(F)cc4)c3c2)OCCO1	69.1	n	n	n	n	n
CC(C)COc1ccc(/C(O)=C2/C(=O)C(=O)N(CCN(C)C)C2c2ccncc2)cc1 (configuration not stated)	n	n	n	n	n	n
Cc1ccc(C(=O)CSc2nnc(-c3ccccc3N)n2C)cc1	n	n	n	n	n	n
Cc1ccc(SCCNS(=O)(=O)c2ccc(F)cc2)cc1	96	n	-8.7	88	n	n
O=C(OCc1ccccn1)c1ccc(COc2ccccc2Cl)o1	61	n	n	n	n	n
C=C(C)CSc1nc(N)cc(=O)[nH]1	n	n	n	n	n	n
OC(CNCc1ccco1)COc1ccccc1 (configuration not stated)	n	n	n	n	n	n
SMILES	CYP2C19 inhib	CYP2C19 act	Cav32 inh	CYP2C9 inh	Pyk2 oligo antag	CYP2C9 activ
Cc1cc(C)cc(NS(=O)(=O)c2ccc3c(c2)c(=O)n(C)c(=O)n3C)c1	n	n	n	n	n	n
CCOC(=O)c1sc2c(c1C)C(c1cccs1)C1=C(CCCC1=O)N2 (configuration not stated)	n	n	n	n	n	n
O=C(Nc1nc(-c2ccc(Cl)s2)cs1)c1ccncc1	51	n	n	n	n	n
CC(=O)C1=C(C)NC(C)=C(C(C)=O)C1c1ccc(-c2ccccc2Cl)o1	86	n	-5.6	97	n	n
CCOc1ccc(C2C=C(c3ccccc3)Nc3nnnn32)cc1 (configuration not stated)	64	n	n	62	n	n
CC(C)(C)c1[nH]nc2c1C(Cc1ccccc1)C(C#N)=C(N)O2 (configuration not stated)	72.9	n	n	58.6	n	n
